Source: PubChem BioAssay (Tox21)
A number with no mark means an inactive call. Records with an inconclusive call do not appear. Entries that show only a call come without a potency. Activity calls are given as the source filed them. Unless noted, the call rests on the fitted dose curve; in most records, active means well fitted curve in the direction sought with a large enough effect in the repeat runs; inconclusive means weak or mixed curves; inactive means no such curve, though single readings can be large; an effect the other way counts as inactive or inconclusive.

Tests used:
[1] = qHTS RealTime-Glo MT Cell Viability Assay in HepG2 cells - 32 hour (AID 1224877); further: nearly all actives have a fitted effect of over 55% in size
In short: (§1)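 Compound treatment began 5 h after plating HepG2 cells (600/well) with NanoLuc luciferase and prosubstrate. Plates stayed at 37 C for 40 h; luminescence was captured at six time points, 0 h through 40 h.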

[2] = A CellTox Green Cytotoxicity Assay to monitor cytotoxicity in HepG2 cells - 24 hour (AID 1224878); further: nearly all actives have a fitted effect of over 45% in size
In short: (§2)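 HepG2 cells were seeded together with the CellTox Green dye at 600 cells/well, left 5 h at 37 C/5% CO2, then given compounds in DMSO. Fluorescence from dye bound to dead-cell DNA was read repeatedly over 40 h of treatment at 37 C.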

[3] = A CellTox Green Cytotoxicity Assay to monitor cytotoxicity in HepG2 cells - 40 hour (AID 1224879); further: nearly all actives have a fitted effect of over 40% in size
In short: as §2

[4] = qHTS RealTime-Glo MT Cell Viability Assay in HEK293 cells - 0 hour (AID 1224880); further: top concentration of the series differs between compounds; nearly all actives have a fitted effect of over 45% in size
In short: (§3)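 HEK293 cells mixed with RealTime-Glo reagents (NanoLuc plus cell-permeant prosubstrate) at 600 cells/well, preincubated 5 h at 37 C/5% CO2, then given 23 nL compound in DMSO. Nonlytic luminescence from viable cells was read at 0, 8, 16, 24, 32 and 40 h.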

[5] = A CellTox Green Cytotoxicity Assay to monitor cytotoxicity in HEK293 cells - 32 hour (AID 1224881); further: nearly all actives have a fitted effect of over 40% in size; further: potency means the concentration at half of the fitted maximal effect
In short: (§4)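 HEK293 cells premixed with CellTox Green dye were seeded at 600 cells/well and left 5 h at 37 C/5% CO2 before pin transfer of 23 nL compound in DMSO. Fluorescence from dye bound to dead-cell DNA was read during 40 h treatment.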

[6] = A CellTox Green Cytotoxicity Assay to monitor cytotoxicity in HepG2 cells - 0 hour (AID 1224882); further: nearly all actives have a fitted effect of over 35% in size
In short: as §2

[7] = A CellTox Green Cytotoxicity Assay to monitor cytotoxicity in HepG2 cells - 32 hour (AID 1224883); further: nearly all actives have a fitted effect of over 50% in size
In short: as §2

[8] = A CellTox Green Cytotoxicity Assay to monitor cytotoxicity in HEK293 cells - 8 hour (AID 1224884); further: nearly all actives have a fitted effect of over 35% in size
In short: as §4

[9] = qHTS RealTime-Glo MT Cell Viability Assay in HepG2 cells - 16 hour (AID 1224885); further: nearly all actives have a fitted effect of over 50% in size
In short: as §1

[10] = qHTS RealTime-Glo MT Cell Viability Assay in HEK293 cells - 24 hour (AID 1224886); further: top concentration of the series differs between compounds; nearly all actives have a fitted effect of over 50% in size
In short: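 Quantitative high-throughput screen of the Tox21 10K library in HEK293: cells and RealTime-Glo reagents plated together, compound added at 5 h, luminescence monitored through 40 h at 37 C.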

[11] = qHTS RealTime-Glo MT Cell Viability Assay in HEK293 cells - 8 hour (AID 1224887); further: top concentration of the series differs between compounds; nearly all actives have a fitted effect of over 50% in size
In short: as §3

[12] = qHTS RealTime-Glo MT Cell Viability Assay in HepG2 cells - 0 hour (AID 1224889); further: nearly all actives have a fitted effect of over 50% in size
In short: as §1

[13] = A CellTox Green Cytotoxicity Assay to monitor cytotoxicity in HepG2 cells - 8 hour (AID 1224890); further: nearly all actives have a fitted effect of over 45% in size
In short: as §2

[14] = qHTS assay to identify small molecule antagonists of the estrogen receptor alpha (ER-alpha) signaling pathway using the BG1 cell line in the presence of 0.1 nM 17-beta-estradiol - cell viability counter screen (AID 1259241); further: nearly all actives have a fitted effect of over 40% in size
In short: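 Measures cytotoxicity alongside the ER-alpha antagonist readout: VM7Luc4E2 cells, charcoal-stripped serum, 0.1 nM 17beta-estradiol final, 22 hr compound incubation at 37C, CellTiter-Fluor fluorescence.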

[15] = qHTS assay to identify small molecule antagonists of the androgen receptor (AR) signaling pathway using the MDA cell line in the presence of 0.5 nM R1881 - cell viability counter screen (AID 1259242); further: nearly all actives have a fitted effect of over 45% in size
In short: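 MDA-kb2 cells (human breast carcinoma, stably carrying MMTV-luciferase reporter) were exposed to compounds with 0.5 nM R1881 (final) for 16 hr at 37C, 0% CO2; viability then read as live-cell protease fluorescence (CellTiter-Fluor, 30 min) in the same wells.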

[16] = target: Estrogen receptor (Homo sapiens) (UniProt P03372); assay: qHTS assay to identify small molecule antagonists of the estrogen receptor alpha (ER-alpha) signaling pathway using the BG1 cell line in the presence of 0.1 nM 17-beta-estradiol (AID 1259244); further: nearly all actives have a fitted effect of over 50% in size
In short: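 VM7Luc4E2 cells (endogenous full-length ER-alpha, stable 4xERE-luciferase) were grown 5 days in phenol red-free medium with charcoal-stripped FBS, then exposed 22 h at 37C to compounds plus 0.1 nM (final) 17beta-estradiol; ONE-Glo luminescence read-out.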

[17] = qHTS assay to identify small molecule HDAC inhibitors (AID 1259364)
In short: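 Wild-type HCT-116 cells were plated overnight, exposed to compounds for 2 h at 37 °C, then given HDAC-Glo class I/II luminogenic reagent for 30 min at room temperature before luminescence was read.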

[18] = A CellTox Green Cytotoxicity Assay to monitor cytotoxicity in HEK293 cells - 16 hour (AID 1224888); further: nearly all actives have a fitted effect of over 35% in size
In short: as §4

[19] = target: Androgen receptor (Homo sapiens) (UniProt P10275); assay: qHTS assay to identify small molecule antagonists of the androgen receptor (AR) signaling pathway using the MDA cell line in the presence of 0.5 nM R1881 (AID 1259243); further: nearly all actives have a fitted effect of over 50% in size
In short: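 MDA-kb2 human breast carcinoma cells carrying an MMTV-luciferase reporter (AR- and GR-responsive) were plated, rested 5 hr at 37C, dosed with compounds, then stimulated with 0.5 nM R1881 (final) for 16 hr; luminescence was read after ONE-Glo.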

[20] = qHTS assay to identify small molecule phospholipidosis (PLD) inducers (AID 1259344; active means well fitted curve in the direction sought with a large enough effect; an effect the other way counts as inactive or inconclusive)
In short: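 Phospholipidosis is scored by imaging LipidTOX-stained pits in HepG2 cells exposed to compound for 24 h at 37 C; pit counts and integrated intensities per well and per cell serve as outputs.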

Sequence of Estrogen receptor (Homo sapiens) (P03372 whole entry, looked up): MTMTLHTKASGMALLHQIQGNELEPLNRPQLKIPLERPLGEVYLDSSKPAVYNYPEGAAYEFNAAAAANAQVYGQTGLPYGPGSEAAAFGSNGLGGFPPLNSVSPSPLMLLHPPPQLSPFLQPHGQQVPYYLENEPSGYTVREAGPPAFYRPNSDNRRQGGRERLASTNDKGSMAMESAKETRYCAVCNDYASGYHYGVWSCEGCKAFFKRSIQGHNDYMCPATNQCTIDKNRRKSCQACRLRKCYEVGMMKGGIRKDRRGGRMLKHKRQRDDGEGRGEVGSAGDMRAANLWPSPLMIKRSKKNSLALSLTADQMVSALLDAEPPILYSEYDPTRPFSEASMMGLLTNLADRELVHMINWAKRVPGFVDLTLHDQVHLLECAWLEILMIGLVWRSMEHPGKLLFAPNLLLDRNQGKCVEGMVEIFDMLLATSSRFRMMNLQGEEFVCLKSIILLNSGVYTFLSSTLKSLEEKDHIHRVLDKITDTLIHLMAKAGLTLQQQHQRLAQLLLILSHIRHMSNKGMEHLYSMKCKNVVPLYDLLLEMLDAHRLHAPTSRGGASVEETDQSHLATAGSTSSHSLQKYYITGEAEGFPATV
Sequence of Androgen receptor (Homo sapiens) (P10275 whole entry, looked up): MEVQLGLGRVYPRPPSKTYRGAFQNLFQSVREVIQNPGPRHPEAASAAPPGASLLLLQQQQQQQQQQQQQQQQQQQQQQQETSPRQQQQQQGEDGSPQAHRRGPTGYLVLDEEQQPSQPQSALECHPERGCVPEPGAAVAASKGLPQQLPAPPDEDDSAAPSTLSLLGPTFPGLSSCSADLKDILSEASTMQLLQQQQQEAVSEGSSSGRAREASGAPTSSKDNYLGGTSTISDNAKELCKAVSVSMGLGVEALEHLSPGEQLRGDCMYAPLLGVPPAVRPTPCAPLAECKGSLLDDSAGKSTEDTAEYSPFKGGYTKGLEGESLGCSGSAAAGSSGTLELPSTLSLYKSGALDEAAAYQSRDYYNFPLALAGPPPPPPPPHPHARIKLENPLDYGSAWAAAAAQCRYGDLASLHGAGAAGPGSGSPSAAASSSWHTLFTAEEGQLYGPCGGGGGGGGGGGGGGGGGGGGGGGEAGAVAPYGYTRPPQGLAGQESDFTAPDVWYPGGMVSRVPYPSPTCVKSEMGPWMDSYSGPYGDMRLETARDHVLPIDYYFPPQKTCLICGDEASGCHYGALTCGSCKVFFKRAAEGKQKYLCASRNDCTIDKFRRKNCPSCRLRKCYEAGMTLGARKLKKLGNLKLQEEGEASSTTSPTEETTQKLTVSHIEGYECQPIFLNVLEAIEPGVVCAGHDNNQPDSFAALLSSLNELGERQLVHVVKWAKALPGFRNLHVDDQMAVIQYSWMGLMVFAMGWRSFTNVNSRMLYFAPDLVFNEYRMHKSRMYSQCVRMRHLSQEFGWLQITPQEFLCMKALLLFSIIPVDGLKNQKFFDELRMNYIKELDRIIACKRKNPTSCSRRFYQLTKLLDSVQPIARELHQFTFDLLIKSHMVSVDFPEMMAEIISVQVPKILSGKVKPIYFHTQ

## CSc1cnccn1
[1]
  outcome: inactive
[2]
  Potency: inactive
[3]
  Potency: inactive
[4]
  Potency: inactive
[5]
  Potency: inactive
[6]
  Potency: inactive
[7]
  Potency: inactive
[8]
  Potency: inactive
[9]
  outcome: inactive
[10]
  Potency: inactive
[11]
  Potency: inactive
[12]
  Potency: inactive
[13]
  Potency: inactive
[14]
  outcome: inactive
[15]
  outcome: inactive
[16]
  outcome: inactive
[17]
  Potency: inactive

## CCC(C)OC(C)CC (stereo not given)
[1]
  outcome: inactive
[2]
  Potency: inactive
[3]
  Potency: inactive
[4]
  Potency: inactive
[5]
  Potency: inactive
[6]
  Potency: inactive
[7]
  Potency: inactive
[8]
  Potency: inactive
[9]
  outcome: inactive
[10]
  Potency: inactive
[11]
  Potency: inactive
[18]
  Potency: inactive
[12]
  Potency: inactive
[13]
  Potency: inactive
[14]
  outcome: inactive
[15]
  outcome: inactive
[16]
  outcome: inactive
[17]
  Potency: inactive

## O=C1CCC(=O)N1Cl
[1]
  outcome: inactive
[2]
  Potency: inactive
[3]
  Potency: inactive
[4]
  Potency: inactive
[5]
  Potency: inactive
[6]
  Potency: inactive
[7]
  Potency: inactive
[8]
  Potency: inactive
[9]
  outcome: inactive
[10]
  Potency: inactive
[11]
  Potency: inactive
[12]
  Potency: inactive
[13]
  Potency: inactive
[14]
  outcome: inactive
[15]
  outcome: inactive
[16]
  outcome: inactive

## C=CC(=O)CCCCC
[1]
  outcome: inactive
[2]
  Potency: inactive
[3]
  Potency: inactive
[4]
  Potency: inactive
[5]
  Potency: inactive
[6]
  Potency: inactive
[7]
  Potency: inactive
[8]
  Potency: inactive
[9]
  outcome: inactive
[10]
  Potency: inactive
[11]
  Potency: inactive
[18]
  Potency: inactive
[12]
  Potency: inactive
[13]
  Potency: inactive
[14]
  outcome: inactive
[15]
  outcome: inactive
[17]
  Potency: inactive

## CCCCCc1cccc(=O)o1
[1]
  outcome: inactive
[2]
  Potency: inactive
[3]
  Potency: inactive
[4]
  Potency: inactive
[5]
  Potency: inactive
[6]
  Potency: inactive
[7]
  Potency: inactive
[8]
  Potency: inactive
[9]
  outcome: inactive
[10]
  Potency: inactive
[11]
  Potency: inactive
[12]
  Potency: inactive
[13]
  Potency: inactive
[14]
  outcome: inactive
[15]
  outcome: inactive
[16]
  outcome: inactive
[17]
  Potency: inactive

## C=C(C)c1cccc(C(C)(C)N=C=O)c1
[1]
  outcome: inactive
[2]
  Potency: inactive
[3]
  Potency: inactive
[4]
  Potency: inactive
[5]
  Potency: inactive
[6]
  Potency: inactive
[7]
  Potency: inactive
[8]
  Potency: inactive
[9]
  outcome: inactive
[10]
  Potency: inactive
[11]
  Potency: inactive
[18]
  Potency: inactive
[12]
  Potency: inactive
[13]
  Potency: inactive
[14]
  outcome: inactive
[15]
  outcome: inactive
[16]
  outcome: inactive
[17]
  Potency: inactive

## CC(=O)CC(=O)OC(C)(C)C
[1]
  outcome: inactive
[2]
  Potency: inactive
[3]
  Potency: inactive
[4]
  Potency: inactive
[5]
  Potency: inactive
[6]
  Potency: inactive
[7]
  Potency: inactive
[9]
  outcome: inactive
[10]
  Potency: inactive
[11]
  Potency: inactive
[18]
  Potency: inactive
[12]
  Potency: inactive
[13]
  Potency: inactive
[14]
  outcome: inactive
[15]
  outcome: inactive
[19]
  Potency: inactive
[16]
  outcome: inactive
[17]
  Potency: inactive

## O=C1OCCO1
[1]
  outcome: inactive
[2]
  Potency: inactive
[3]
  Potency: inactive
[4]
  Potency: inactive
[5]
  Potency: 0.366 µM (active)
[6]
  Potency: inactive
[7]
  Potency: inactive
[8]
  Potency: inactive
[9]
  outcome: inactive
[10]
  Potency: inactive
[11]
  Potency: inactive
[18]
  Potency: inactive
[12]
  Potency: inactive
[13]
  Potency: inactive
[14]
  outcome: inactive
[15]
  outcome: inactive
[16]
  outcome: inactive
[17]
  Potency: inactive

## C=C(C)C1CC=C(C)C(=O)C1 (stereo not given)
[1]
  outcome: inactive
[2]
  Potency: inactive
[3]
  Potency: inactive
[4]
  Potency: inactive
[5]
  Potency: inactive
[6]
  Potency: inactive
[7]
  Potency: inactive
[8]
  Potency: inactive
[9]
  outcome: inactive
[10]
  Potency: inactive
[11]
  Potency: inactive
[12]
  Potency: inactive
[13]
  Potency: inactive
[14]
  outcome: inactive
[15]
  outcome: inactive

## CC(O)CC(C)O (stereo not given)
[1]
  outcome: inactive
[2]
  Potency: inactive
[3]
  Potency: inactive
[4]
  Potency: inactive
[5]
  Potency: inactive
[6]
  Potency: inactive
[7]
  Potency: inactive
[8]
  Potency: inactive
[9]
  outcome: inactive
[10]
  Potency: inactive
[11]
  Potency: inactive
[12]
  Potency: inactive
[13]
  Potency: inactive
[14]
  outcome: inactive
[15]
  outcome: inactive
[17]
  Potency: inactive

## C=CCOC(=O)CCCCCC
[1]
  outcome: inactive
[2]
  Potency: inactive
[3]
  Potency: inactive
[4]
  Potency: inactive
[5]
  Potency: inactive
[6]
  Potency: inactive
[7]
  Potency: inactive
[8]
  Potency: inactive
[9]
  outcome: inactive
[10]
  Potency: inactive
[11]
  Potency: inactive
[12]
  Potency: inactive
[13]
  Potency: inactive
[14]
  outcome: inactive
[15]
  outcome: inactive
[19]
  Potency: inactive
[17]
  Potency: inactive

## CC(C)NCC(O)c1ccc2ccccc2c1 (stereo not given)
[1]
  outcome: inactive
[2]
  Potency: inactive
[3]
  Potency: inactive
[4]
  Potency: inactive
[5]
  Potency: inactive
[6]
  Potency: inactive
[7]
  Potency: inactive
[8]
  Potency: inactive
[9]
  outcome: inactive
[10]
  Potency: inactive
[11]
  Potency: inactive
[18]
  Potency: inactive
[12]
  Potency: inactive
[13]
  Potency: inactive
[14]
  outcome: inactive
[15]
  outcome: inactive
[20]
  outcome: inactive
[17]
  Potency: inactive

## N#Cc1cscn1
[1]
  outcome: inactive
[2]
  Potency: inactive
[3]
  Potency: inactive
[4]
  Potency: inactive
[5]
  Potency: inactive
[6]
  Potency: inactive
[7]
  Potency: inactive
[8]
  Potency: inactive
[9]
  outcome: inactive
[10]
  Potency: inactive
[11]
  Potency: inactive
[18]
  Potency: inactive
[12]
  Potency: inactive
[13]
  Potency: inactive
[14]
  outcome: inactive
[15]
  outcome: inactive
[17]
  Potency: inactive

## CCCCOC(=O)[C@H](C)O
[1]
  outcome: inactive
[2]
  Potency: inactive
[3]
  Potency: inactive
[4]
  Potency: inactive
[5]
  Potency: inactive
[6]
  Potency: inactive
[7]
  Potency: inactive
[8]
  Potency: inactive
[9]
  outcome: inactive
[10]
  Potency: inactive
[11]
  Potency: inactive
[18]
  Potency: inactive
[12]
  Potency: inactive
[13]
  Potency: inactive
[14]
  outcome: inactive
[15]
  outcome: inactive
[16]
  outcome: inactive
[17]
  Potency: inactive

## OC1OCCOC1O (stereo not given)
[1]
  outcome: inactive
[2]
  Potency: inactive
[3]
  Potency: inactive
[4]
  Potency: inactive
[5]
  Potency: inactive
[6]
  Potency: inactive
[7]
  Potency: inactive
[8]
  Potency: inactive
[9]
  outcome: inactive
[10]
  Potency: inactive
[11]
  Potency: inactive
[18]
  Potency: inactive
[12]
  Potency: inactive
[13]
  Potency: inactive
[14]
  outcome: inactive
[15]
  outcome: inactive
[16]
  outcome: inactive
[17]
  Potency: inactive

## Cc1ccnc(N)c1
[1]
  outcome: inactive
[2]
  Potency: inactive
[3]
  Potency: inactive
[4]
  Potency: inactive
[5]
  Potency: inactive
[6]
  Potency: inactive
[7]
  Potency: inactive
[8]
  Potency: inactive
[9]
  outcome: inactive
[10]
  Potency: inactive
[11]
  Potency: inactive
[18]
  Potency: inactive
[12]
  Potency: inactive
[13]
  Potency: inactive
[14]
  outcome: inactive
[15]
  outcome: inactive
[17]
  Potency: inactive
